Data from PubChem BioAssay (Tox21).
“And” between values parts separate entries of the source, which are not always exact repeats. Equal entries are not always repeated. Inconclusive results are not listed. Where a call stands in place of a potency, no number is given. Where a structure was tested more than once in an assay, its records may differ in their call. The source made the active and inactive calls. Calls follow the shape of the dose curve; as a rule, active = well fitted cell-killing curve with a large enough effect in the repeat runs; inconclusive = weak or mixed curves, or effect the other way; inactive = no such curve, though single readings can be large or run the other way.

Experiment: qHTS assay to identify small molecule antagonists of the vitamin D receptor (VDR) signaling pathway - cell viability counter screen (AID 743225); also: nearly all actives have a fitted effect of over 50% in size
Settings: VDR-bla HEK293T viability, CellTiter-Glo luminescence, 16 h; series mostly up to 61 µM
Excerpt: U.S. Tox21 Program National Center for Advancing Translational Sciences [NCATS] NIH Chemical Genomics Center [NCGC] U.S. Environmental Protection Agency [EPA] National Institutes of Environmental Health Sciences [NIEHS] National Toxicology Program [NTP] U.S. Food and Drug Administration [FDA] Tox21 Assay Overview: The vitamin D receptor (VDR), a member of nuclear hormone receptor superfamily, plays a critical role in calcium homeostasis and bone metabolism. It is also involved in cell differentiation and growth, and thrombogenicity. To identify the compounds that inhibit VDR signaling, the VDR-UAS-bla HEK 293T cell line (Invitrogen, Carlsbad, CA, USA) containing a beta-lactamase reporter gene under the control of an upstream activator sequence (UAS) was used to screen the Tox21 10K compound library. The cytotoxicity of the Tox21 compound library against the VDR-bla cell line was tested in parallel by measuring the cell viability using CellTiter-Glo assay (Promega, Madison, WI) in the same wells.
Tox21 Assay Protocol Summary: VDR-bla cells were dispensed at 2,000 cells/5 uL of assay medium per well into black wall/clear-bottom 1536-well plates using a Multidrop Combi (Thermo Fisher Scientific, Waltham, MA) dispenser. After the assay plates were incubated at a 37C and 5% CO2 for 4 h, 23 nL of compounds dissolved in DMSO, positive controls or DMSO only was transferred to the assay plate by a Pintool station (Kalypsys, San Diego, CA), followed by addition of 1 uL of 1-alpha, 25-Dihydroxy Vitamin D3 (3 nM, final concentration in the wells) using a Bioraptr Flying Reagent Dispenser (FRD) workstation (Beckman Coulter, Indianapolis, IN). The plates were incubated at 37C and 5% CO2 for 16 h, and then 1 uL of LiveBLAzerTM B/G FRET substrate was added using a Bioraptr FRD. The plates were incubated at room temperature for 2 h and fluorescence intensity was measured by an Envision plate reader (PerkinElmer, Shelton, CT). For cell viability readout that measures cytotoxicity, 3 ul/well of CellTiter-Glo reagent was added into the assay plates using a Bioraptr FRD. After 30 min incubation at room temperature, the luminescence intensity in the plates was measured using a ViewLux plate reader (PerkinElmer).
Potency is read from the fitted curve at half-maximal effect.

Structure (SMILES)	Potency
c1cnc2cc3c(cc2n1)C1CNCC3C1	inactive
COC(=O)[C@H]1[C@H]2C[C@@H]3c4[nH]c5cc(OC)ccc5c4CCN3C[C@H]2C[C@@H](OC(=O)c2cc(OC)c(OC)c(OC)c2)[C@@H]1OC	inactive and 31.8 µM (active)
CCCCCCCCCCCCCCCCCl	inactive
CC(C)(O)CCC(C)(C)O	inactive
Cc1cccc([N+](=O)[O-])c1C(=O)O	inactive
OCCOCCN1CCN(C(c2ccccc2)c2ccc(Cl)cc2)CC1 (stereo not given)	inactive
COC(=O)/C=C/c1ccccc1	inactive
O=C1NCC2(CCN(CCc3ccccc3)CC2)O1	inactive
CC1=C(C=O)C(C)(C)CC=C1	inactive
OCC(CO)N[C@H]1C[C@](O)(CO)[C@@H](O)[C@H](O)[C@H]1O	inactive
O=C(O)c1cccc(C(=O)O)c1	inactive
CCn1c2ccccc2c2cc(N)ccc21	inactive
[Cl][In]([Cl])[Cl]	inactive
CC(=O)OCC1=C(C(=O)O)N2C(=O)[C@@H](NC(=O)Cc3cccs3)[C@H]2SC1	inactive
O=C1OC2(c3ccc(O)cc3Oc3cc(O)ccc32)c2ccccc21	inactive
CCCCCCCCCCCC[N+](C)(C)C	54.9 µM (active)
Nc1cc(S(=O)(=O)O)cc2cc(S(=O)(=O)O)cc(O)c12	inactive
C=CC(=O)OCCCCCCCC	inactive
O=C(O)c1cn(-c2ccc(F)cc2)c2cc(N3CCNCC3)c(F)cc2c1=O	inactive
C#CC(C)(CC)OC(=O)c1ccccc1C(=O)O (stereo not given)	inactive

Structure (SMILES)	Potency
C=C(C)C(=O)O	inactive
Cc1ccc(-c2cc(C(F)(F)F)nn2-c2ccc(S(N)(=O)=O)cc2)cc1	48.8 µM (active)
O=C(O)c1cc(Cl)cc(Cl)c1	inactive
CNC1(C)C2CCC(C2)C1(C)C (stereo not given)	inactive
c1ccc2c(c1)-c1cccc3c1c-2cc1ccccc13	inactive
O=C(O[C@@H]1Cc2c(O)cc(O)cc2O[C@@H]1c1cc(O)c(O)c(O)c1)c1cc(O)c(O)c(O)c1	inactive
CCN(CC)c1ccc2c(C)cc(=O)oc2c1	inactive
Cc1cc(OCCOCC[N+](C)(C)Cc2ccccc2)ccc1C(C)(C)CC(C)(C)C	13.7 µM (active) and 19 µM (active)
c1ccc2c(c1)CCCC2C1=NCCN1 (stereo not given)	inactive
CC(C)(C)c1cc(C(C)(C)C)c(O)c(C(C)(C)C)c1	inactive
CCCCC/C=C/CC1CC(=O)OC1=O (stereo not given)	inactive
NNCCc1ccccc1	inactive
CCC(C)(Oc1ccc(C2(c3ccc(OC(C)(CC)C(=O)O)cc3)CCCCC2)cc1)C(=O)O (stereo not given)	inactive
Cc1c(O)cccc1C(=O)N[C@@H](CSc1ccccc1)[C@H](O)CN1C[C@H]2CCCC[C@H]2C[C@H]1C(=O)NC(C)(C)C	23.9 µM (active) and 21.3 µM (active)
O=C(O)Cn1cnnn1	inactive
Cc1ccnc2c1NC(=O)c1cccnc1N2C1CC1	inactive
CCOc1ccccc1C(N)=O	inactive
Nc1cc(Cl)c(-c2cc(Cl)c(N)cc2Cl)cc1Cl	21.9 µM (active)
Cc1cccc(O)c1C	inactive
CC(C)CCCCCCc1ccc(O)cc1	31.4 µM (active) and 38.9 µM (active)
